Records with an inconclusive call do not appear. Where a call stands in place of a potency, no number is given. The source made the active and inactive calls. Calls follow the shape of the dose curve; as a rule, active = well fitted curve in the direction sought with a large enough effect; inconclusive = small, poorly fitted or top-dose-only effect, or another doubt; inactive = no such curve, though single readings can be large; an effect the other way counts as inactive or inconclusive.

The first experiment in a line: qHTS to identify inhibitors of the type 1 interferon - major histocompatibility complex class I in skeletal muscle: primary screen against the NCATS LOPAC collection (AID 1347405).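 Also: human myoblasts with HiBiT tag on endogenous HLA-B stimulated by IFN-beta; lytic HiBiT luminescence reporting HLA-B protein level.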 Also: potency is read from the fitted curve at half-maximal effect. As to conditions: iHSKM muscle cells, IFN-b-induced MHC-I HiBiT luminescence, 24 h; series mostly up to 45.9 µM. The method, boiled down: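 IFN-beta-stimulated (4 ng/ml) HLA-B HiBiT knock-in myoblasts, compound-treated 24 hrs up to 46 uM final; signal via LgBiT complementation and furimazine luminescence.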
On the technique in general: qHTS replaces the single test concentration by a dilution series.
In the case of `CCCn1c(=O)c2[nH]c(C3CCCC3)nc2n(CCCOC(=O)c2ccc(S(=O)(=O)F)cc2)c1=O`, the Potency entry was “inactive”.

Turning to `Cc1[nH]c2ccc(O)cc2c1CCN`, the Potency result is “inactive”.

For the compound `C[C@H]1C2Cc3ccc(O)cc3[C@@]1(C)CCN2CC1CC1`, the Potency entry was “inactive”.

As to `C[N+]1(C)CCOC(O)(c2ccc(-c3ccc(C4(O)C[N+](C)(C)CCO4)cc3)cc2)C1` (stereo unspecified), the Potency entry is “inactive”.

On to `CCCN(CCC)C1CCc2cccc(O)c2C1` (stereo unspecified), for which the Potency result is “inactive”.

Turning to `CC(C)(C)OC(=O)NC1[C@H]2CNC[C@@H]12` (stereo partly specified), the Potency entry was “inactive”.

As to `CCN1C[C@@]2(COC)C3[C@@H](OC)C4[C@@H]1C3([C@@H]1C[C@]3(O)[C@H](OC(=O)c5ccccc5)[C@@H]1[C@]4(OC(C)=O)[C@@H](O)[C@@H]3OC)[C@H](OC)C[C@H]2O`, the Potency result is “inactive”.

As for `C[C@@H]1O[C@@H](O[C@H]2C[C@@H](O)[C@]3(CO)[C@@H]4C(CC[C@]3(O)C2)[C@@]2(O)CC[C@H]([C@@H]3COC(=O)C3)[C@@]2(C)C[C@H]4O)[C@H](O)[C@H](O)[C@H]1O` (stereo partly specified), the Potency is 1.12 µM (active).

As to `CN(N=O)c1ccc(O)c(O)c1`, the Potency entry is “inactive”.

Take `CCCN1CCc2cc(O)cc3c2[C@H]1Cc1ccc(O)c(O)c1-3`: the Potency entry was “inactive”.

On to `O=C1/C(=C/c2ccccc2)C[C@@]2(O)[C@H]3Cc4ccc(O)c5c4[C@@]2(CCN3CC2CC2)[C@H]1O5`, for which the Potency is 2 µM (active).

In the case of `C[C@H](Cc1ccc2c(c1)OC(C(=O)O)(C(=O)O)O2)NC[C@H](O)c1cccc(Cl)c1`, the Potency result was “inactive”.

For `Clc1cc(I)cc(Cl)c1NC1=NCCN1`, the Potency entry is “inactive”.

Take `[Cl-].[Cl][Pt].[NH2-].[NH2-].c1ccncc1`: the Potency result was “inactive”.

For `CC(=O)c1c(O)c(C)c(O)c(Cc2c(O)c3c(c(C(=O)/C=C/c4ccccc4)c2O)OC(C)(C)C=C3)c1O`, the Potency entry was “inactive”.

Consider `COc1ccc2[nH]cc(CCN)c2c1`, for which the Potency entry was “inactive”.

For the compound `N=C(N)c1ccc(CS(=O)(=O)F)cc1`, the Potency entry is “inactive”.

Take `COc1ccc2[nH]c3c(c2c1)CCNC3`: the Potency entry is “inactive”.

As for `CC(N)Cc1c[nH]c2ccc(OCc3cccs3)cc12` (stereo unspecified), the Potency result was “inactive”.

Turning to `CN1CCc2cccc(Cl)c2CC1`, the Potency entry was “inactive”.

`NC(=O)COc1c(F)cc(SCCNS(=O)(=O)c2ccccc2)cc1F`: the Potency result was “inactive”.

For `NC(N)=Nc1ccc2[nH]c3c(c2c1)C[C@@]1(O)[C@H]2Cc4ccc(O)c5c4[C@@]1(CCN2CC1CC1)[C@H]3O5`, the Potency entry is “inactive”.

Consider `Oc1ccc2c3c1O[C@H]1c4[nH]c5ccccc5c4C[C@@]4(O)C(C2)N(CC2CC2)CCC314` (stereo partly specified), for which the Potency result was “inactive”.

Consider `O=c1ccc2[nH]cc(C3=CCNCC3)c2[nH]1`, for which the Potency result was “inactive”.

Consider `CCCN1CCc2cccc3c2[C@H]1Cc1ccc(O)c(O)c1-3`, for which the Potency entry is “inactive”.

As to `CCCN(CCC)[C@H]1CCc2c(F)ccc(O)c2C1`, the Potency result was “inactive”.

Regarding `NNC(=O)c1ccc(O)cc1`, the Potency result is “inactive”.

Consider `NNC(N)=O`, for which the Potency result was “inactive”.

For `Oc1ccc2c3c1O[C@H]1c4oc5ccccc5c4C[C@@]4(O)C(C2)N(CC2CC2)CCC314` (stereo partly specified), the Potency result is “inactive”.

For the compound `Nc1cc2c(ncn2CCOCP(=O)(O)O)c(=O)[nH]1`, the Potency entry is “inactive”.

Take `O=S1(=O)N(CCN2CC=C(c3c[nH]c4cc(F)ccc34)CC2)c2cccc3c2N1CCC3`: the Potency result was “inactive”.

Regarding `C[N+](C)(C)CC#CCOC(=O)Nc1cccc(Cl)c1`, the Potency entry is “inactive”.

In the case of `N[C@@]1(C(=O)O)CC[C@@H](C(=O)O)C1`, the Potency result was “inactive”.

`OCc1cnc[nH]1`: the Potency entry is “inactive”.

As for `C=CCN1CCC23c4c5ccc(O)c4O[C@H]2C(=O)CC[C@@]3(O)C1C5` (stereo partly specified), the Potency entry is “inactive”.

For `COc1ccc2c(c1O)-c1cccc3c1[C@@H](C2)N(C)CC3`, the Potency entry is “inactive”.

`O=C(NC1CN2CCC1CC2)c1cc2ccoc2cn1` (stereo unspecified): the Potency result is “inactive”.

`NC(Cc1cc(O)c(O)cc1O)C(=O)O` (stereo unspecified): the Potency entry was “inactive”.

A further experiment can be described thus: qHTS for inhibitors of adenylyl cyclases using a fission yeast platform: a pilot screen against the NCATS LOPAC library (AID 1347410). The conditions noted are these: S. pombe CHP2027, fbp1-GFP fluorescence, 18 h; series mostly up to 57.5 µM. The method, boiled down:
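S. pombe CHP2027 (AC9-GNAS-PDE4D2) carrying a PKA-repressed fbp1-GFP reporter was exposed to LOPAC compounds (final up to 57 µM) for 18 h at 30C in the dark, in EMM with histidine, lysine and uracil; GFP gain-of-signal read by laser scanning cytometry.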
As for `CCCn1c(=O)c2[nH]c(C3CCCC3)nc2n(CCCOC(=O)c2ccc(S(=O)(=O)F)cc2)c1=O`, the call was inactive.

On to `Cc1[nH]c2ccc(O)cc2c1CCN`, for which the result was inactive.

Regarding `C[C@H]1C2Cc3ccc(O)cc3[C@@]1(C)CCN2CC1CC1`, the outcome was inactive.

As for `C[N+]1(C)CCOC(O)(c2ccc(-c3ccc(C4(O)C[N+](C)(C)CCO4)cc3)cc2)C1` (stereo unspecified), the call was inactive.

`CCCN(CCC)C1CCc2cccc(O)c2C1` (stereo unspecified): the compound was classed as inactive.

For the compound `CC(C)(C)OC(=O)NC1[C@H]2CNC[C@@H]12` (stereo partly specified), the result was inactive.

For `CCN1C[C@@]2(COC)C3[C@@H](OC)C4[C@@H]1C3([C@@H]1C[C@]3(O)[C@H](OC(=O)c5ccccc5)[C@@H]1[C@]4(OC(C)=O)[C@@H](O)[C@@H]3OC)[C@H](OC)C[C@H]2O`, the result was inactive.

On to `C[C@@H]1O[C@@H](O[C@H]2C[C@@H](O)[C@]3(CO)[C@@H]4C(CC[C@]3(O)C2)[C@@]2(O)CC[C@H]([C@@H]3COC(=O)C3)[C@@]2(C)C[C@H]4O)[C@H](O)[C@H](O)[C@H]1O` (stereo partly specified), for which the outcome was inactive.

Take `CN(N=O)c1ccc(O)c(O)c1`: the compound was classed as inactive.

For the compound `CCCN1CCc2cc(O)cc3c2[C@H]1Cc1ccc(O)c(O)c1-3`, the outcome was inactive.

As for `O=C1/C(=C/c2ccccc2)C[C@@]2(O)[C@H]3Cc4ccc(O)c5c4[C@@]2(CCN3CC2CC2)[C@H]1O5`, the compound was called inactive.

For the compound `C[C@H](Cc1ccc2c(c1)OC(C(=O)O)(C(=O)O)O2)NC[C@H](O)c1cccc(Cl)c1`, the compound was called inactive.

On to `Clc1cc(I)cc(Cl)c1NC1=NCCN1`, for which the result was inactive.

As for `[Cl-].[Cl][Pt].[NH2-].[NH2-].c1ccncc1`, the outcome was inactive.

For `CC(=O)c1c(O)c(C)c(O)c(Cc2c(O)c3c(c(C(=O)/C=C/c4ccccc4)c2O)OC(C)(C)C=C3)c1O`, the result was inactive.

On to `COc1ccc2[nH]cc(CCN)c2c1`, for which the result was inactive.

For the compound `N=C(N)c1ccc(CS(=O)(=O)F)cc1`, the result was inactive.

For the compound `COc1ccc2[nH]c3c(c2c1)CCNC3`, the compound was called inactive.

With `CC(N)Cc1c[nH]c2ccc(OCc3cccs3)cc12` (stereo unspecified), the compound was classed as inactive.

Consider `CN1CCc2cccc(Cl)c2CC1`, for which the outcome was inactive.

Take `NC(=O)COc1c(F)cc(SCCNS(=O)(=O)c2ccccc2)cc1F`: the call was inactive.

With `NC(N)=Nc1ccc2[nH]c3c(c2c1)C[C@@]1(O)[C@H]2Cc4ccc(O)c5c4[C@@]1(CCN2CC1CC1)[C@H]3O5`, the compound was classed as inactive.

Consider `Oc1ccc2c3c1O[C@H]1c4[nH]c5ccccc5c4C[C@@]4(O)C(C2)N(CC2CC2)CCC314` (stereo partly specified), for which the outcome was inactive.

`O=c1ccc2[nH]cc(C3=CCNCC3)c2[nH]1`: the call was inactive.

`CCCN1CCc2cccc3c2[C@H]1Cc1ccc(O)c(O)c1-3`: the compound was classed as inactive.

As for `CCCN(CCC)[C@H]1CCc2c(F)ccc(O)c2C1`, the compound was called inactive.

Consider `NNC(=O)c1ccc(O)cc1`, for which the compound was classed as inactive.

With `NNC(N)=O`, the call was inactive.

`Oc1ccc2c3c1O[C@H]1c4oc5ccccc5c4C[C@@]4(O)C(C2)N(CC2CC2)CCC314` (stereo partly specified): the compound was called inactive.

As for `Nc1cc2c(ncn2CCOCP(=O)(O)O)c(=O)[nH]1`, the outcome was inactive.

On to `O=S1(=O)N(CCN2CC=C(c3c[nH]c4cc(F)ccc34)CC2)c2cccc3c2N1CCC3`, for which the result was inactive.

As for `C[N+](C)(C)CC#CCOC(=O)Nc1cccc(Cl)c1`, the compound was classed as inactive.

Take `N[C@@]1(C(=O)O)CC[C@@H](C(=O)O)C1`: the call was inactive.

For the compound `OCc1cnc[nH]1`, the outcome was inactive.

For the compound `C=CCN1CCC23c4c5ccc(O)c4O[C@H]2C(=O)CC[C@@]3(O)C1C5` (stereo partly specified), the call was inactive.

On to `COc1ccc2c(c1O)-c1cccc3c1[C@@H](C2)N(C)CC3`, for which the result was inactive.

With `O=C(NC1CN2CCC1CC2)c1cc2ccoc2cn1` (stereo unspecified), the compound was called inactive.

For the compound `NC(Cc1cc(O)c(O)cc1O)C(=O)O` (stereo unspecified), the compound was classed as inactive.
